High-throughput results: PubChem BioAssay, National Center for Advancing Translational Sciences (NCATS)
MCF10A rerep: A quantitative high throughput screen for small molecules that induce DNA re-replication in MCF 10a normal breast cells; MCF 10A DNA re-replication, Hoechst nuclear intensity, 48 h; Potency, µM (top dose mostly 46.1 µM), inactives show at the highest dose activity, positive = re-replication, most hits filed as activators; 350,000 compounds, 2.9% hits; AID 624296, 2012; note: % of control where 0% means no effect; nearly all actives have a fitted effect of over 50% in size
HT1080NT lethal: qHTS for induction of synthetic lethality in tumor cells producing 2HG: qHTS for the HT-1080-NT fibrosarcoma cell line. 360,000 compounds, 1.6% hits. HT-1080-NT fibrosarcoma viability, CellTiter-Glo ATP luminescence, 48 h. Potency, µM (highest dose often 46.1 µM), for the others: at the highest dose activity, negative = less viability, hits mostly cytotoxic;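 note: NT is the 2HG producing partner of a matched IDH1 knockdown line; 0% = DMSO-treated cells and -100% = media-only wells without cells; nearly all actives have a fitted effect of over 55% in size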
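750 cells/well, RPMI + 5% FBS; 2 h settle, compound pin-transfer, 48 h at 37 degrees C. CellTiter-Glo 10 min RT, luminescence. Normalized to DMSO and media-only wells.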
KB-V1 cytotox: qHTS assay for MDR1-selective chemotherapeutics: Primary screen using the drug-selected MDR subline cells KB-V1 | Potency, µM (doses to about 46.1 µM), hits mostly cytotoxic | KB-V1 MDR cells viability, CellTiter-Glo, 72 h | 400,000 compounds, 3.4% hits | AID 1347076, 2019; note: % is set by controls: 0 for no effect and ±100 for the full control effect; nearly all actives have a fitted effect of over 60% in size
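Drug-selected KB-V1 cells, grown in DMEM lacking phenol red with 10% FBS, receive compound titrations; after three days at 37 degrees C, surviving cell ATP is quantified by CellTiter-Glo luminescence and responses normalized and curve-fitted.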
KB-3-1 tox: qHTS assay for MDR1-selective chemotherapeutics: Primary screen using the parental adenocarcinoma cell KB-3-1 | AID 1347075, 2019 | 400,000 compounds, 1.4% hits | KB-3-1 viability, CellTiter-Glo ATP luminescence, 72 h | Potency, µM (series often up to 46.1 µM), hits mostly cytotoxic; note: % is set by controls: 0 for no effect and ±100 for the full control effect; nearly all actives have a fitted effect of over 60% in size
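Viability of parental KB-3-1 cells, measured by CellTiter-Glo luminescence, followed a 72 h incubation at 37 °C with pinned compounds in phenol-red-free DMEM containing 10% FBS.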
SW480 rereplic: A quantitative high throughput screen for small molecules that induce DNA re-replication in SW480 colon adenocarcinoma cells. SW480 DNA re-replication, Hoechst DNA content imaging, 48 h. Potency, µM (titrated, usually from 46.1 µM), inactives show at the top dose re-replication activation, most hits filed as activators. 340,000 compounds, 1.8% hits; note: % of control where 0% means no effect; nearly all actives have a fitted effect of over 55% in size
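Per well, 250 cells were exposed to pinned compound for 48 hr. Nuclear DNA was visualised with Hoechst (40 min, 37 C) and total object intensity recorded by fluorescence scanning.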
HT1080 IDH1KD tx: qHTS for induction of synthetic lethality in tumor cells producing 2HG: qHTS for the HT-1080-IDH1KD cell line; AID 686971, 2013; Potency, µM (series often up to 46.1 µM), inactives show top-dose activity, negative = toxicity, most hits filed as cytotoxic; HT-1080 IDH1 knockdown viability, ATP luminescence, 48 h; 360,000 compounds, 2% hits;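 note: 0% = DMSO wells and -100% = cell-free medium wells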
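Cytotoxicity counter-line: IDH1KD HT-1080, 48 h, CellTiter-Glo. Curves classed by r2, magnitude and activity.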
Numbers without * were called inactive; ! = repeats disagree; [ ] = dose if it differs, or a comment. Compounds with a hit are over-represented: about 7.9% of the library has one in this group of screens. Calls come from the whole dose curve; as a rule, active = well fitted curve in the direction sought with a large enough effect; inconclusive = small, poorly fitted or top-dose-only effect, or another doubt; inactive = no such curve, though single readings can be large; an effect the other way counts as inactive or inconclusive. Potency is the fitted concentration of half-maximal effect.

What do the screens show for `O=[N+]([O-])c1ccc(N2CCCC2)cc1N/N=C1\CN2CCC1CC2`?
MCF10A rerep: 1.4%; HT1080NT lethal: 14.4%; KB-V1 cytotox: 20.6µM*; KB-3-1 tox: inactive; SW480 rereplic: 23.1µM*; HT1080 IDH1KD tx: 23.3%

How did CC(C)NC(C)C do in these assays?
MCF10A rerep: -2.0%; SW480 rereplic: -5.6%

Results for O=C(Nc1ccc2oc(-c3ccccc3F)nc2c1)c1ccc2c(c1)OCCO2 ?
MCF10A rerep: inconclusive; HT1080NT lethal: 12.6µM*; KB-V1 cytotox: 18.4µM*; KB-3-1 tox: inactive; SW480 rereplic: 8.7%; HT1080 IDH1KD tx: inconclusive

Results for N#Cc1cc2c(nc1SCC(=O)Nc1ccc(F)c(Cl)c1)C1CCN2CC1 ?
KB-V1 cytotox: 14.6µM*; KB-3-1 tox: inactive

How did CCOP(=O)(OCC)/C(=N/OC(=O)c1ccc(OC)cc1)C(N)=O do in these assays?
MCF10A rerep: inconclusive; HT1080NT lethal: -8.0%; KB-V1 cytotox: inactive; KB-3-1 tox: inconclusive; SW480 rereplic: inconclusive; HT1080 IDH1KD tx: inconclusive

How did COC(=O)C1=C(c2cccc(OCc3ccccc3)c2)C[C@@H]2CC[C@H]1N2C(=O)NCc1ccc2[nH]ccc2c1 do in these assays?
MCF10A rerep: 5.17µM*; HT1080NT lethal: -5.3%; KB-V1 cytotox: inactive; KB-3-1 tox: inconclusive; SW480 rereplic: -2.2%; HT1080 IDH1KD tx: -10.6%

What do the screens show for `NC(Cc1ccc(O)cc1)C(=O)NN=Cc1ccc(N(CCCl)CCCl)cc1` (stereo unspecified)?
MCF10A rerep: 22.0%; HT1080NT lethal: inconclusive; KB-V1 cytotox: inactive; KB-3-1 tox: inactive; SW480 rereplic: inconclusive; HT1080 IDH1KD tx: -8.8%

Results for CC1(C)Cc2c(c(N3CCOCC3)nc3snc(N)c23)CO1 ?
MCF10A rerep: 10µM*; HT1080NT lethal: 11.2µM*; KB-V1 cytotox: inactive; KB-3-1 tox: 20µM*; SW480 rereplic: -5.5%; HT1080 IDH1KD tx: 20µM*

What do the screens show for `COc1ccc(-c2ccc(OC)c(OC)c2OC)cc1`?
MCF10A rerep: 4.61µM*; HT1080NT lethal: inconclusive; KB-V1 cytotox: inconclusive; KB-3-1 tox: inconclusive; SW480 rereplic: 3.66µM*; HT1080 IDH1KD tx: inconclusive

How did Cc1ccc(-c2cc(-c3ccc(C)cc3)[n+](-c3ccccc3)c(-c3ccc(C)cc3)c2)cc1 do in these assays?
MCF10A rerep: inconclusive; HT1080NT lethal: 5.17µM*; KB-V1 cytotox: inactive; KB-3-1 tox: 5.8µM*; SW480 rereplic: inconclusive; HT1080 IDH1KD tx: 7.31µM*

Results for O=[N+]([O-])c1oc2ccc3ccccc3c2c1CCO ?
MCF10A rerep: 5.17µM*; HT1080NT lethal: inconclusive; KB-V1 cytotox: 5.8µM*; KB-3-1 tox: inconclusive; SW480 rereplic: inconclusive; HT1080 IDH1KD tx: inconclusive

Results for FC(F)(F)c1ccc2c(c1)N(CCCN1CCN(CCCl)CC1)c1ccccc1S2 ?
MCF10A rerep: inconclusive; HT1080NT lethal: inconclusive; KB-V1 cytotox: inconclusive; KB-3-1 tox: inconclusive; SW480 rereplic: -2.8%; HT1080 IDH1KD tx: inconclusive

How did S=c1[nH]nc(C2CC2)n1Cc1ccccc1 do in these assays?
MCF10A rerep: -21.6%; HT1080NT lethal: -0.3%; KB-V1 cytotox: inactive; KB-3-1 tox: inactive; SW480 rereplic: -2.5%; HT1080 IDH1KD tx: 0.3%

How did CCc1ccc(NP(=O)(Oc2ccccc2F)Oc2ccccc2F)cc1 do in these assays?
MCF10A rerep: 22.2%; HT1080NT lethal: 18.4µM*; KB-V1 cytotox: inactive; KB-3-1 tox: inactive; SW480 rereplic: 27.4%; HT1080 IDH1KD tx: 23.1µM*

How did Cn1ncnc2c(=O)n(C)c(=O)nc1-2 do in these assays?
MCF10A rerep: 18.4µM*; HT1080NT lethal: 0.517µM*; KB-V1 cytotox: 0.731µM*; KB-3-1 tox: 0.651µM*; SW480 rereplic: 0.5%; HT1080 IDH1KD tx: 1.03µM*

What do the screens show for `CCOC(=O)[C@]12Cc3cc(OC)ccc3[C@H]1N(C1CCCCC1)C(=O)c1ccccc12`?
HT1080NT lethal: 2.59µM*; KB-V1 cytotox: 2.31µM*; KB-3-1 tox: 3.26µM*; HT1080 IDH1KD tx: 2.31µM*

How did CC(C)n1c(=O)c(C=Nc2ccc(S(N)(=O)=O)cc2)c(O)n(Cc2ccco2)c1=O do in these assays?
MCF10A rerep: 11.8%; HT1080NT lethal: 8.6%; KB-V1 cytotox: inactive; KB-3-1 tox: inactive; SW480 rereplic: inconclusive; HT1080 IDH1KD tx: 0.0%

What do the screens show for `CC(C)C[C@H]1C(=O)N2CCCC2[C@]2(O)O[C@](NC(=O)[C@@H]3C=C4c5cccc6[nH]c(Br)c(c56)C[C@H]4N(C)C3)(C(C)C)C(=O)N12` (stereo partly specified)?
MCF10A rerep: 14.4%; SW480 rereplic: 9.5%

How did CN1[C@@H]2CC[C@H]1CC(OC1c3ccccc3CCc3ccccc31)C2 (stereo partly specified) do in these assays?
MCF10A rerep: -2.5%; HT1080NT lethal: 16.4µM*; KB-V1 cytotox: inconclusive; KB-3-1 tox: inactive; SW480 rereplic: 3.16µM*!; HT1080 IDH1KD tx: 25.9µM*

How did COc1ccc(OCC(=O)N2CCN(Cc3c[nH]c4ccccc34)CC2)cc1 do in these assays?
MCF10A rerep: 15.2%; HT1080NT lethal: -0.5%; KB-V1 cytotox: 16.4µM*; KB-3-1 tox: inactive; SW480 rereplic: -2.8%; HT1080 IDH1KD tx: -0.2%

What do the screens show for `S=P(NCCNP(=S)(N1CC1)N1CC1)(N1CC1)N1CC1`?
MCF10A rerep: inconclusive; HT1080NT lethal: -5.8%; KB-V1 cytotox: inactive; KB-3-1 tox: inactive; SW480 rereplic: inconclusive; HT1080 IDH1KD tx: -3.4%

Results for c1ccc(C(c2ccccc2)N2CCN(c3ccc4ccccc4n3)CC2)cc1 ?
MCF10A rerep: inconclusive; HT1080NT lethal: -10.6%; KB-V1 cytotox: inactive; KB-3-1 tox: inactive; SW480 rereplic: -5.0%; HT1080 IDH1KD tx: -23.1%

What do the screens show for `COc1cc(CN2CCCC(CCC(=O)NCc3ccc(C)o3)C2)cc2c1OCO2` (stereo unspecified)?
MCF10A rerep: inconclusive; HT1080NT lethal: -7.2%; KB-V1 cytotox: inactive; KB-3-1 tox: inactive; SW480 rereplic: inconclusive; HT1080 IDH1KD tx: 5.5%

Results for C[C@]12CC[C@H]3[C@@H](CC[C@]4(O)C[C@@H](O)CC[C@]34C=O)[C@@]1(O)CC[C@@H]2C1=CC(=O)OC1 ?
MCF10A rerep: inconclusive; HT1080NT lethal: 1.16µM*; KB-V1 cytotox: 0.92µM*; KB-3-1 tox: 0.517µM*; SW480 rereplic: 2.59µM*; HT1080 IDH1KD tx: 0.651µM*

How did COC(=O)C1=C(c2ccc(F)cc2F)C[C@@H]2CC[C@H]1N2C(=O)N1CCC(O)(c2ccc(Cl)cc2)CC1 do in these assays?
MCF10A rerep: 7.31µM*; HT1080NT lethal: -19.1%; KB-V1 cytotox: inactive; KB-3-1 tox: inconclusive; SW480 rereplic: -1.5%; HT1080 IDH1KD tx: -1.5%

Results for O=P(Oc1ccccc1)(Oc1ccccc1)C(Nc1ccccc1)c1ccccc1 (stereo unspecified) ?
MCF10A rerep: inconclusive; HT1080NT lethal: -26.7%; KB-V1 cytotox: 13µM*; KB-3-1 tox: inconclusive; SW480 rereplic: 17.6%; HT1080 IDH1KD tx: -10.0%
